Assay results: PubChem BioAssay (NCATS)
Records with an inconclusive call do not appear. Where a call stands in place of a potency, no number is given. Activity calls are given as the source filed them. Unless noted, calls come from the whole dose curve; as a rule, active = well fitted curve in the direction sought with a large enough effect; inconclusive = small, poorly fitted or top-dose-only effect, or another doubt; inactive = no such curve, though single readings can be large; an effect the other way counts as inactive or inconclusive.

Key:
[1] = target: T1, Hexokinase-4 (Homo sapiens) + Glucokinase regulatory protein (Homo sapiens) (UniProt P35557+Q14397); assay: qHTS assay for inhibitors of recombinant human GCK-GKRP interaction: Diaphorase-coupled assay (AID 743205)
In short: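 GST-GCK (10 nM) with FLAG-GKRP (10 nM), 5 mM glucose and 0.4 mM ATP in pH 7.6 Hepes; compounds preincubated 20 min with substrate. G6PDH/diaphorase coupling converts resazurin to resorufin, read kinetically (ex 525/em 590 nm) for 30 min.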

[2] = target: T1, Hexokinase-4 (Homo sapiens) + Glucokinase regulatory protein (Homo sapiens); assay: qHTS assay for inhibitors of recombinant human GCK-GKRP interaction: ADP-Glo assay (AID 743206)
In short: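 Pin-transferred compounds meet a 15 nM GST-GCK/15 nM FLAG-GKRP/2 uM S6P mix (dispense concentrations). ATP is then added to 0.4 mM final with 5 mM glucose, and the reaction runs 60 min at room temperature. ADP is quantified luminescently.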

[3] = target: T1, Hexokinase-4 (Homo sapiens) + Glucokinase regulatory protein (Homo sapiens); assay: qHTS assay for inhibitors of recombinant human GCK-GKRP interaction: HTRF assay (AID 743207)
In short: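 GST-GCK and FLAG-GKRP (5 nM each) were combined with 2 uM S6P in pH 7.1 Hepes/MgCl2/KCl/DTT buffer, then compound and anti-FLAG XL665/anti-GST K antibodies were added. After 60 min at room temperature, HTRF 665/615 nm emission was read.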

[4] = qHTS Assay for Identifying Gametocytocidal Compounds (AID 743244);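 note: actives lower the fluorescent signal which means gametocytes are killed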; conditions: P. falciparum 3D7 stage III-V gametocytes, alamarBlue, 72 h; max response: stronger effect = lower value
In short: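 In this qHTS viability screen, late-stage 3D7 gametocytes are incubated with compound for 72 h, then with alamarBlue for 24 h; reduced resorufin fluorescence marks killing.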

[5] = qHTS assay for measurement of the activity of small molecule inhibitors on Zika virus induced Caspase-3 activity in human iPSC derived neural progenitor cells (hNPCs) (AID 1224857); note: nearly all actives have a fitted effect of over 65% in size
In short: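 In medium with heparin 2 ug/ml and cyclopamine 2 uM, hNPCs (350 cells/well) received compound for one hour and then Zika virus at 2 FFU/cell; caspase activity was measured by Caspase-Glo 3/7 luminescence 6 h post-infection.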

[6] = qHTS assay for measurement of the activity of small molecule inhibitors on Zika virus induced Caspase-3 activity in human astrocytoma cells (AID 1224859)
In short: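 A cell-based luminescent caspase-3/7 assay used SNB-19 cells infected with ZIKV (2 FFU/cell) for 6 h following 1 h compound pretreatment.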

[7] = Natriuretic polypeptide receptor (hNpr1) antagonism - Pilot counterscreen GloSensor control cell line (AID 1347045; calls by dose curve; note: potency is the fitted concentration of half-maximal effect)
In short: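 HEK293 cGMP-sensor cells; 2% GloSensor reagent 2 h RT; LOPAC compounds in 1:5 titrations 30-50 min; 50 uM SNP 20 min; luminescence pre-read and post-read.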

[8] = target: Atrial natriuretic peptide receptor 1 (Homo sapiens) (UniProt P16066); assay: Natriuretic polypeptide receptor (hNpr1) antagonism - Pilot screen (AID 1347049; calls by dose curve;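 note: HEK293 cells with hNpr1 and GloSensor cGMP luciferase stimulated by 0.1 nM hNppA; agonist-evoked cGMP luminescence read 20 min after hNppA addition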; note: potency is the fitted concentration of half-maximal effect)
In short: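 Receptor antagonism read as cGMP-dependent luminescence in hNpr1/pGS-40F HEK293 cells: pre-read after 30 min compound exposure, post-read 20 min after hNppA agonist at 0.1 nM final, all at room temperature, protected from light; A-71915 titration as control.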

[9] = target: Atrial natriuretic peptide receptor 2 (Homo sapiens) (UniProt P20594); assay: Natriuretic polypeptide receptor (hNpr2) antagonism - Pilot subtype selectivity assay (AID 1347050; calls by dose curve; note: potency is the fitted concentration of half-maximal effect)
In short: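 Antagonist mode: compounds (LOPAC1280, seven 1:5 dilutions) added 30 min before 1 nM hNppC stimulation of hNpr2-HEK293 cGMP-sensor cells; luminescence read before and 20 min after agonist at ambient temperature.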

[10] = qHTS profiling of the MIPE4 collection as inhibitors of Plasmodium falciparum (3D7) proliferation (AID 743344; call rule not given here); conditions: P. falciparum 3D7 in erythrocytes, SYBR Green DNA fluorescence, 72 h; at 28.5 µM (top of the series)
In short: (§1)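 Parasite DNA was quantified by SYBR Green I fluorescence (ex 485, em 535 nm) after overnight lysis in saponin/Triton buffer at room temperature. Cultures at 0.3% parasitemia and 2.5% hematocrit were first exposed to compound for 72 h at 37 C; signals were normalised to artemisinin (0.29 uM) and vehicle wells.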

[11] = qHTS profiling of the MIPE4 collection as inhibitors of Plasmodium falciparum (DD2) proliferation (AID 743345; call rule not given here); conditions: P. falciparum Dd2 in erythrocytes, SYBR Green DNA, 72 h; at 28.5 µM (top of the series)
In short: as §1

[12] = qHTS profiling of the MIPE4 collection as inhibitors of Plasmodium falciparum (DD2) proliferation (Rep 2) (AID 743346; call rule not given here); conditions: P. falciparum Dd2 in erythrocytes, SYBR Green DNA, 72 h; at 28.5 µM (top of the series)
In short: as §1

[13] = qHTS profiling of the MIPE4 collection as inhibitors of Plasmodium falciparum (HB3) proliferation (AID 743347; call rule not given here); conditions: P. falciparum HB3 in erythrocytes, SYBR Green DNA, 72 h; at 28.5 µM (top of the series)
In short: as §1

T1 sequence (P35557 whole entry, looked up): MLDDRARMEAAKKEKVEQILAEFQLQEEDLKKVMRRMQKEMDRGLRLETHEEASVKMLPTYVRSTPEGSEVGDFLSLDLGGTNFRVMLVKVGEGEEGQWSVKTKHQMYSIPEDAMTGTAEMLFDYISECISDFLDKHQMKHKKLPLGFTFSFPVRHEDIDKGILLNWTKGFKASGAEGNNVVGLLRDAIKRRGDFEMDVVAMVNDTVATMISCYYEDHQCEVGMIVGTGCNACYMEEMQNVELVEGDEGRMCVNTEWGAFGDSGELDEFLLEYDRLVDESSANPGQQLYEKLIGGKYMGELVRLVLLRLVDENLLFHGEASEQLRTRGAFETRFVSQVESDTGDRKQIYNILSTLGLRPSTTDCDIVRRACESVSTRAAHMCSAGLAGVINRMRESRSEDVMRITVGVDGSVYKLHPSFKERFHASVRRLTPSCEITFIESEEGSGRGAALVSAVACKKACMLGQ
T1 sequence (Q14397 whole entry, looked up): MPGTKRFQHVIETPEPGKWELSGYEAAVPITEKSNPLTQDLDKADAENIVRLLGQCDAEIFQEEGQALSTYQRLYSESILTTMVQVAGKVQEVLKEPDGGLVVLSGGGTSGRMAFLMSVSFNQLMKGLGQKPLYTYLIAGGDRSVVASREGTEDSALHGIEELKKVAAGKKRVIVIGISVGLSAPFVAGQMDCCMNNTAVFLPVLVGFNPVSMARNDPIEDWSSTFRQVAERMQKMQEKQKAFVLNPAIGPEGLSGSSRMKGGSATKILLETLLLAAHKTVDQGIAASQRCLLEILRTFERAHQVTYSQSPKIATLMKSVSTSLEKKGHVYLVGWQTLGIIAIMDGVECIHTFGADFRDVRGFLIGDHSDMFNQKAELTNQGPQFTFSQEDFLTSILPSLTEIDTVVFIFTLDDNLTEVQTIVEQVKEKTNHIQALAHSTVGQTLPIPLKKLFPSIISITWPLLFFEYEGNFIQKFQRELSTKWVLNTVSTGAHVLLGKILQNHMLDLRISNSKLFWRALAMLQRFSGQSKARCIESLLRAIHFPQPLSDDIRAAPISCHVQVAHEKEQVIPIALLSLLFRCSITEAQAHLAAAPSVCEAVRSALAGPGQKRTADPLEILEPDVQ
Sequence of Atrial natriuretic peptide receptor 2 (Homo sapiens) (P20594 whole entry, looked up): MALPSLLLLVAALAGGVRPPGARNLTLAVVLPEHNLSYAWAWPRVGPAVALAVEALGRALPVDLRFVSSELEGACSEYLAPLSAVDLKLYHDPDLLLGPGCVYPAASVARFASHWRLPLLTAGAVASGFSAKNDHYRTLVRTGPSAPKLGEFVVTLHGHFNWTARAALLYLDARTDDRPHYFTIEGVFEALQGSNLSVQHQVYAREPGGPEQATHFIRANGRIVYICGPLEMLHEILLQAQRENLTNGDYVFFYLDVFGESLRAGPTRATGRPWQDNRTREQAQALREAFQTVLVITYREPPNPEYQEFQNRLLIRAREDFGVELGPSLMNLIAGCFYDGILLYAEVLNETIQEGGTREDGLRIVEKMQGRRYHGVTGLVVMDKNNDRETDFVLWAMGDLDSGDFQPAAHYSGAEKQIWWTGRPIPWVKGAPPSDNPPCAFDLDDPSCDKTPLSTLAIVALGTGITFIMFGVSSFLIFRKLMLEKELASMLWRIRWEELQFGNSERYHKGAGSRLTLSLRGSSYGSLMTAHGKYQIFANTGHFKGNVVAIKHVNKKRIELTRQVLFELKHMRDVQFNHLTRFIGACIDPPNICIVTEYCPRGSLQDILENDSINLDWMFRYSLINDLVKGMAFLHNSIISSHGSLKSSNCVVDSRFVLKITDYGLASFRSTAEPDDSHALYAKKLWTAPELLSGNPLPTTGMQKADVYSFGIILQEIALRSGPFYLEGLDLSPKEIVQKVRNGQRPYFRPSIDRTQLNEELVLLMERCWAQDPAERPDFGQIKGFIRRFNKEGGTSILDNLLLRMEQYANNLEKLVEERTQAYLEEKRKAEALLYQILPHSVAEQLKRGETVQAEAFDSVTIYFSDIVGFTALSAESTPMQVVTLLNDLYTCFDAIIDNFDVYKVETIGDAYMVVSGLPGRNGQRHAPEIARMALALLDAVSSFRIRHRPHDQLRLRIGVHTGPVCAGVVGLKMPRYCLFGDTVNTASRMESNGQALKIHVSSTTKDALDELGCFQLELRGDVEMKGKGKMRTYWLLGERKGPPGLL
Sequence of Atrial natriuretic peptide receptor 1 (Homo sapiens) (P16066 whole entry, looked up): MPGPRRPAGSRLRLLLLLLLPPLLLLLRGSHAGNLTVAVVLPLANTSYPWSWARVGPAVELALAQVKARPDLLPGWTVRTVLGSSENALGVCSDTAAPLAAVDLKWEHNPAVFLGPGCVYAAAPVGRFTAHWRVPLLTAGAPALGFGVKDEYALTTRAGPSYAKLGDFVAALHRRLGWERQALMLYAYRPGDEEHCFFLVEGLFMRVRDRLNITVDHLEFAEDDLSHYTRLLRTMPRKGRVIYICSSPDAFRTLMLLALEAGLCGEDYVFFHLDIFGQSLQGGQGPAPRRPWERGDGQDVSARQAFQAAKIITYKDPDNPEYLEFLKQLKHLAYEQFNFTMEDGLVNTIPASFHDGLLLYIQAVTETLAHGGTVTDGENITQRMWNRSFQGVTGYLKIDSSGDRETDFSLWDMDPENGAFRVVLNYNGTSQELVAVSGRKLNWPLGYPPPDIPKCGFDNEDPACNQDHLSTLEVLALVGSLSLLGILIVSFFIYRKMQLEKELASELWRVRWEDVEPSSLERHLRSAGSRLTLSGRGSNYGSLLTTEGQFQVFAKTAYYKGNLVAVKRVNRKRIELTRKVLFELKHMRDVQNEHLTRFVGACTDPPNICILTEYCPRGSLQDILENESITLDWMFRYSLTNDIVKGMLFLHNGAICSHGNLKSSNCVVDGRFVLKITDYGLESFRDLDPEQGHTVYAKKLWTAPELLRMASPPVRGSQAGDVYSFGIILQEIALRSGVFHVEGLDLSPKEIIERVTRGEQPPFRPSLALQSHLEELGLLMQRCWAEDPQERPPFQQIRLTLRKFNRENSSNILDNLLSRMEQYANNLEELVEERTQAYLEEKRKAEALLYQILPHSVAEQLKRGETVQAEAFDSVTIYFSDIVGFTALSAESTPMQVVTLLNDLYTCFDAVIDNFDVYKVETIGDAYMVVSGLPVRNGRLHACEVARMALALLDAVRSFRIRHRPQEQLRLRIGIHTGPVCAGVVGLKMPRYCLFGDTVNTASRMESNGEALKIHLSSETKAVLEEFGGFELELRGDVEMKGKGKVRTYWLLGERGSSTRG

Row | Structure (SMILES) | Potency [1] | Potency [2] | Potency [3] | max response [4] | Potency [5] | Potency [6] | Potency [7] | Potency [8] | Potency [9] | parasite growth, % of DMSO control [10] | parasite growth remaining, % of DMSO control (lower = more inhibition) [11] | parasite growth, % of control (lower = inhibition) [12] | growth, % of control [13]
1 | OC[C@H]1NC[C@@H](O)[C@@H]1O | inactive | inactive | inactive | 20.9% (inactive) | inactive | inactive | inactive | inactive |  |  |  |  | 
2 | CC(C)(C)c1ccc(/C=C/C(=O)Nc2ccc3c(c2)OCCO3)cc1 | inactive | inactive | inactive | 13.4% (inactive) | inactive | inactive | 16.5 µM (active) | 23.9 µM (active) |  |  |  |  | 
3 | Nc1nc2[nH]c(=O)cnc2c(=O)[nH]1 | inactive | inactive | inactive | 4% (inactive) | inactive | inactive | inactive |  | inactive |  |  |  | 
4 | CN1C2CCC1CC(OC(c1ccccc1)c1ccccc1)C2 (stereo not given) | inactive |  | inactive | 31% (inactive) | inactive | inactive | inactive | inactive |  |  |  |  | 
5 | O=C(O)c1cccnc1C(=O)O | inactive | inactive | inactive | 4.44% (inactive) | inactive | inactive | inactive |  | inactive |  |  |  | 
6 | O=C(O)c1ccccc1Nc1ccccc1 | inactive | inactive | inactive | 4.62% (inactive) | inactive | inactive | inactive |  | inactive |  |  |  | 
7 | OC1(c2ccc(Cl)cc2)CCN(Cc2c[nH]c3ccccc23)CC1 | inactive | inactive | inactive |  | inactive | inactive | inactive |  | inactive |  |  |  | 
8 | CC1CCN(CC[C@H]2CCCN2S(=O)(=O)c2cccc(O)c2)CC1 | inactive | inactive | inactive | 10.9% (inactive) | inactive | inactive | inactive | inactive |  |  |  |  | 
9 | CCCCCCCC/C=C\CCCCCCCC(=O)NCCc1ccc(O)c(O)c1 | inactive | inactive | inactive | 7.46% (inactive) | inactive | inactive | inactive | inactive |  |  |  |  | 
10 | CC(C)NC[C@H](O)COc1ccc(CC(N)=O)cc1 | inactive | inactive | inactive | 5.76% (inactive) | inactive | inactive | inactive | inactive |  |  |  |  | 
11 | CCCOC(=O)c1c(-c2ccccc2)nc(CC)c(C(=O)SCC)c1CCC | inactive | inactive | inactive | 9.8% (inactive) | inactive | inactive | inactive |  | inactive |  |  |  | 
12 | S=C(S)N1CCCC1 |  | inactive | inactive |  | inactive | inactive | 7.36 µM (active) | 9.53 µM (active) |  |  |  |  | 
13 | Oc1ccc(/C=C/c2ccc(/C=C/c3ccc(O)cc3)c(Br)c2)cc1 | inactive | inactive | inactive |  | inactive | inactive | inactive |  | inactive |  |  |  | 
14 | NC[C@@H]1O[C@H](c2ccccc2)Cc2c1ccc(O)c2O | inactive | inactive | inactive |  | inactive | inactive | inactive |  | inactive |  |  |  | 
15 | N#CC(C#N)=C(N)/C(C#N)=C/c1ccc(O)cc1 | inactive | inactive | inactive | 11.4% (inactive) | inactive | inactive | inactive |  | inactive |  |  |  | 
16 | CCCCCCCCCC[Si](C)(C)CCC(=O)NC(Cc1ccc(C)cc1)c1ccccc1 (stereo not given) | inactive | inactive | inactive | 13.6% (inactive) | inactive | inactive | inactive |  | inactive |  |  |  | 
17 | C[C@](Cc1ccc(O)c(O)c1)(NN)C(=O)O | inactive | inactive | inactive |  | inactive | inactive | inactive |  | inactive |  |  |  | 
18 | C=C1C(=O)O[C@@H]2[C@H]3O[C@]3(C)CCC=C(C)CC[C@@H]12 | inactive | inactive | inactive |  | inactive | inactive | 18.5 µM (active) |  | 11.7 µM (active) |  |  |  | 
19 | CCc1ccc2c(-c3cccc(Cl)c3)nc(=O)n(CC)c2n1 | inactive | inactive | inactive | 15.8% (inactive) | inactive | inactive | inactive | inactive |  |  |  |  | 
20 | CC(=O)SC1CC2=CC(=O)CC[C@]2(C)C2CC[C@@]3(C)C(CC[C@@]34CCC(=O)O4)C12 (stereo not given in full) | inactive | inactive | inactive | 7.64% (inactive) | inactive | inactive | inactive | inactive |  |  |  |  | 
21 | CC(O)C(O)[C@H]1CNc2nc(N)[nH]c(=O)c2N1 (stereo not given in full) | inactive |  | inactive | 8.13% (inactive) | inactive | inactive | inactive | inactive |  |  |  |  | 
22 | NC1CONC1=O (stereo not given) | inactive | inactive | inactive | 13.9% (inactive) | inactive | inactive | inactive | inactive |  | 94.2% | 99.7% | 78.4% | 106%
23 | OC[C@H]1O[C@H](n2cnc3c(N[C@H]4CCC[C@@H]4O)ncnc32)[C@H](O)[C@@H]1O | inactive | inactive | inactive | 20.9% (inactive) | inactive | inactive | inactive |  | inactive |  |  |  | 
24 | O=C(O)/C(=C/c1c(C(=O)O)[nH]c2cc(Cl)cc(Cl)c12)c1ccccc1 | inactive | inactive | inactive | 2.21% (inactive) | inactive | inactive | inactive | inactive |  |  |  |  | 
25 | c1ccc(CN2CCC3(CCCc4ccccc43)CC2)cc1 | inactive | inactive | inactive |  | inactive | inactive | inactive |  | inactive |  |  |  | 
26 | COc1cc([C@@H]2c3cc4c(cc3[C@H](O)C3COC(=O)[C@@H]32)OCO4)cc(OC)c1OC (stereo not given in full) |  | inactive | inactive |  | inactive | inactive | inactive | inactive |  |  |  |  | 
